Shown are actives, neighbours in structure and some others; about 21% of the full set was active somewhere.
HCMV antiviral = human cytomegalovirus inhibition; HFF cells, HCMV-luciferase reporter, 72 h; active compounds read low; activity change, negative = inhibition, % at 57.5 µM; hit rate 4.5% among 410,000; in the data active = activity change below about -60%; inconclusive = no clear call, values can overlap the other calls; inactive = above about -39%
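HFF cells seeded 16 h at 37C, treated with compounds, infected with luciferase-reporter HCMV at MOI 1 PFU/cell; luciferase read at 72 h post infection, normalized to buffer-only and Salinomycin controls.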
Shiga inhibitor = inhibitors of Shiga toxin in Vero cells. inhibition, % at 38.7 µM. AID 2315. hit rate 9.2% among 290,000. Vero cells, Shiga toxin protein synthesis inhibition reporter; in the data active = inhibition mostly above about 28%, no sharp cut-off; inactive = mostly below about 43%
CHX counter = affects cycloheximide protein synthesis inhibition readout, counter-screen | cell reporter, cycloheximide protein synthesis inhibition counterscreen | max response, % | hit rate 12% among 300,000 | AID 2314; in the data active = max response mostly above about 13%, no sharp cut-off; inactive = mostly below about 14%; also: read at 38.3 µM for the half of the compounds with a filed dose
Pf growth 96h = inhibits malaria parasite growth, 96 h | P. falciparum luciferase reporter growth, 96 h | Potency, µM (series often up to 28.7 µM), usual class: inhibitors | hit rate 6.9% among 320,000 | AID 504834
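Erythrocytes infected with luciferase-expressing P. falciparum were dispensed at 2% hematocrit and 0.05% parasitemia (final), then incubated with compounds 96 hours at 37 C in 5% CO2. Luminescence after detection reagent addition reported growth.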
Pf growth 48h = inhibits P. falciparum growth in the first generation, 48 h; P. falciparum luciferase growth in erythrocytes, 48 h; Potency, µM (highest dose often 28.7 µM), hits mostly inhibitors; hit rate 5.9% among 310,000; AID 504832
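Growth was read as firefly luciferase luminescence after a 48 h, 37 C, 5% CO2 exposure of compounds to reporter-bearing P. falciparum cultures (0.1% parasitemia, 2% hematocrit final) in Albumax-supplemented RPMI 1640.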
HCV inhibitor = HCV inhibition | Huh7.5.1 HCVcc-Cre infection, luciferase reporter, 44 h | hit rate 3.4% among 340,000 | Potency, µM (series often up to 41.8 µM), usual class: inhibitors
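Compounds are dispensed onto cells plated 4 h earlier at 1,000 per well, with HCVcc-Cre virus (about 0.5 moi) added next. Following 44 h of culture, luminescent signal is measured for 15 sec after 15 min with substrate at room temperature.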
Of the large screens only hits and unclear results are named; the others gave an inactive call; ! = not active in a repeat. Unless noted, calls follow the shape of the dose curve; as a rule, active = well fitted inhibition curve with a large enough effect; inconclusive = small, poorly fitted or top-dose-only effect, or another doubt; inactive = no such curve, though single readings can be large or run the other way.

CCc1ccc(OCC(=O)O/N=C(\N)c2cccnc2)cc1	Shiga inhibitor 44.1, CHX counter 32.3
C[C@H](NC(=O)c1nc[nH]c1C(=O)N[C@@H](C)C(=O)OC(C)(C)C)C(=O)OCc1ccccc1	none
COc1ccc(CN2CCNC(=O)C2CC(=O)NCc2ccc(C)s2)c(OC)c1 (stereo not given)	HCMV antiviral inconclusive, Pf growth 96h inconclusive
Cc1csc(SC(C)C(=O)Nc2ccc3c(c2)OCCO3)n1 (stereo not given)	CHX counter 29
Cc1ccc(NC(=S)Nc2ccc(S(=O)(=O)N3CCOCC3)cc2)cc1S(=O)(=O)N1CCOCC1	HCMV antiviral inconclusive
Cc1nc2ccc(NC(=O)CSc3nnc(C)s3)cc2[nH]1	Pf growth 96h inconclusive
O=C(Nc1ccc2c(c1)OCCO2)c1c(Cl)cccc1Cl	HCMV antiviral -85 (no result: Shiga inhibitor, CHX counter, Pf growth 96h, Pf growth 48h, HCV inhibitor)
CN(Cc1ccccc1)C1=CC(=[N+]2CCCC2)CC(C)(C)C1	HCMV antiviral -99, Pf growth 96h 0.59µM, Pf growth 48h 0.93µM, HCV inhibitor inconclusive
COc1cccc(-n2c(=O)c3sc4ccccc4c3n(CC(=O)Nc3ccc(F)cc3F)c2=O)c1	HCMV antiviral -70 (no result: Shiga inhibitor, CHX counter, Pf growth 96h, Pf growth 48h, HCV inhibitor)
CC(=O)c1ccc(NC(=O)c2noc3c2CCCCC3)cc1	Shiga inhibitor 44, CHX counter 40
Cc1ccc(SCCOCCN2CCc3ccccc3C2)cc1	HCV inhibitor inconclusive
O=c1cc(N=Nc2ccc(Cl)cc2)[nH]c(=O)[nH]1	HCMV antiviral -100, Pf growth 96h inconclusive, HCV inhibitor inconclusive
Cc1cccc2c1-c1sc(C(=O)NCCc3ccc(Cl)cc3)cc1CO2	HCMV antiviral -87 (no result: Shiga inhibitor, CHX counter, Pf growth 96h, Pf growth 48h, HCV inhibitor)
Cc1ccc(CNC(=O)Cn2c(=O)n(Cc3ccccc3)c(=O)c3sc4ccccc4c32)cc1	none (no result: Shiga inhibitor, CHX counter, Pf growth 96h, Pf growth 48h, HCV inhibitor)
O=C(Nc1ccn(-c2ccccc2)n1)c1ccc(Cl)cc1	Shiga inhibitor 106, CHX counter 45, Pf growth 96h inconclusive, HCV inhibitor 7.1µM
CCOc1ccc(CN(C)Cc2cc(=O)oc3cc(C)c(Cl)cc23)cc1	HCMV antiviral inconclusive, Pf growth 96h inconclusive, Pf growth 48h inconclusive
O=C(N/N=C/C(Br)=C/c1ccccc1)NC1CCCCC1	Shiga inhibitor 97, CHX counter 50, Pf growth 96h inconclusive, Pf growth 48h inconclusive
CC1(C)Oc2ccc3ccc(=O)oc3c2CC1O (stereo not given)	Pf growth 96h inconclusive (no result: Shiga inhibitor)
CCOc1ccc(NC(=S)NCc2nc3ccccc3[nH]2)cc1	none
CC(=O)NC12CC3CC(C1)CC(C(=O)N1CCN(S(=O)(=O)c4cccc(C(F)(F)F)c4)CC1)(C3)C2	HCMV antiviral inconclusive, Pf growth 96h inconclusive, Pf growth 48h 13µM (no result: Shiga inhibitor, CHX counter)
COc1ccc(N2CCN(S(=O)(=O)c3cnc[nH]3)CC2)cc1	none
O=C(CN1C(=O)NC2(CCc3ccccc32)C1=O)Nc1c(Cl)cccc1Cl (stereo not given)	none (no result: Shiga inhibitor, CHX counter, Pf growth 96h, Pf growth 48h)
O=C(NCc1ccc(F)cc1F)[C@@H]1CCCN1C(=O)[C@@H]1CCCN1	none (no result: Shiga inhibitor, CHX counter, Pf growth 96h, Pf growth 48h, HCV inhibitor)
COC(=O)c1cn(CC(C)n2c(=O)c3ccccc3n2Cc2cc(C(C)C)no2)nn1 (stereo not given)	none (no result: Shiga inhibitor, CHX counter, Pf growth 96h, Pf growth 48h, HCV inhibitor)
Cc1ccc(S(=O)(=O)N2CCC(C(=O)N3CCC3)CC2)cc1	Shiga inhibitor 67, CHX counter 45, Pf growth 96h inconclusive
O=C(CN1CCN(CCN2C(=O)c3cccc4cccc(c34)C2=O)CC1)c1ccc(Cl)cc1	Pf growth 96h inconclusive, Pf growth 48h inconclusive, HCV inhibitor inconclusive (no result: HCMV antiviral)
CC(=O)c1ccccc1NC(=O)COC(=O)C1=NN(c2ccccc2)C(=O)CC1	none (no result: Shiga inhibitor, CHX counter)
COC(=O)CN1C(=O)S/C(=C/c2ccc(N3CCCCC3)o2)C1=O	HCMV antiviral -104, HCV inhibitor inconclusive
O=C(Cn1nnc(-c2ccccc2F)n1)N1CCCCC1	Shiga inhibitor 49.6, CHX counter 35.4
O=C(/C=C/c1ccc(Cl)cc1Cl)NC(=S)Nc1ccc(CN2CCOCC2)cc1	none
CN(Cc1nc(-c2ccc(Cl)cc2)no1)S(=O)(=O)c1ccccc1	none (no result: Shiga inhibitor, CHX counter, Pf growth 96h, Pf growth 48h, HCV inhibitor)
COc1ccccc1OCc1nc2ccccc2n1Cc1ccccc1	none (no result: Shiga inhibitor, CHX counter, Pf growth 96h, Pf growth 48h, HCV inhibitor)
NC(=O)c1ccc(NC(=O)c2ccc(CN3CCOCC3)cc2)cc1	none (no result: Pf growth 48h)
O=C(Nc1cccc(S(=O)(=O)N2CCCCC2)c1)C1COc2ccccc2O1 (stereo not given)	HCV inhibitor 10µM (no result: Shiga inhibitor, CHX counter, Pf growth 96h, Pf growth 48h)
